Source: PubChem BioAssay AID602281 (The Scripps Research Institute Molecular Screening Center, 2012)
Among all 360,000 compounds or so, about 2,900 (0.81%) were called active.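 How the source made its calls: active means inhibition above the mean inhibition across every tested compound plus 3 SD (cut at about 22% in these data); inactive means the rest.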 This excerpt belongs to a sample that is enriched for actives.

These compounds were tested against Perilipin-5 (Homo sapiens) + 1-acylglycerol-3-phosphate O-acyltransferase ABHD5 (Homo sapiens) (UniProt Q00G26+Q8WTS1) (assay: blockers of ABHD5 binding to perilipin-5 – cell lysate, split luciferase complementation, luminescence, primary screen (AID 602281;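 further: 0% = DMSO only wells and the 100% control is not disclosed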)). Settings: Split G. princeps luciferase complementation, 4 h, at 4 µM, stronger effect = higher value.
Sequence of Perilipin-5 (Homo sapiens) + 1-acylglycerol-3-phosphate O-acyltransferase ABHD5 (Homo sapiens) (Q00G26 whole entry, looked up): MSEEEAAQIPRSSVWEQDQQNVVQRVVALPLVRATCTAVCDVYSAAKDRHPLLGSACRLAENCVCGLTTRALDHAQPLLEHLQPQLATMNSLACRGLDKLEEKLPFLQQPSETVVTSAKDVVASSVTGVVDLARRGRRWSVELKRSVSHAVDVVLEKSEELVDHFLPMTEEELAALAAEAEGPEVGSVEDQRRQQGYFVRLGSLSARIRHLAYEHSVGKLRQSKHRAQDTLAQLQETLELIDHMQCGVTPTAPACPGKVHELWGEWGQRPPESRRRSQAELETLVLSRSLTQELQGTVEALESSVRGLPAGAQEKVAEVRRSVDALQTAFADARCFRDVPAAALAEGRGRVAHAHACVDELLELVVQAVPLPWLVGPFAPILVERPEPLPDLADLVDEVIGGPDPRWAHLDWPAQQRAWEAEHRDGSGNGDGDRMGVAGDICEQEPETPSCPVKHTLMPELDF
Sequence of Perilipin-5 (Homo sapiens) + 1-acylglycerol-3-phosphate O-acyltransferase ABHD5 (Homo sapiens) (Q8WTS1 whole entry, looked up): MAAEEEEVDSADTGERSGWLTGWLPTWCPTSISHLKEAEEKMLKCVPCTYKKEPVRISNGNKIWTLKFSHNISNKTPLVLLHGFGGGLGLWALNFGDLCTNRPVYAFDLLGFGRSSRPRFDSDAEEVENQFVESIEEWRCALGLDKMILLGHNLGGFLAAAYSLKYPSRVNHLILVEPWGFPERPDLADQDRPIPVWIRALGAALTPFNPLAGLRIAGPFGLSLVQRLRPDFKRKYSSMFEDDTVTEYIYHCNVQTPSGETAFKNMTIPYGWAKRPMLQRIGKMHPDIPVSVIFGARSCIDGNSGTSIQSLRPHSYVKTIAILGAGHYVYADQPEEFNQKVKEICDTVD
`COc1ccc(C(C(=O)Nc2c(C)cccc2C)N2CCN(c3ccc(C)cc3)CC2)cc1` (configuration not stated) was tested, and the inhibition was -0.48% (inactive).
`CCC1(c2ccccc2)NC(=O)N(CC(=O)c2ccc3c(c2)OCO3)C1=O` (configuration not stated) was tested, and the inhibition was 6.66% (inactive).
For `CNS(=O)(=O)c1cccc(C(=O)OCCCC(=O)c2ccccc2)c1`, the inhibition was 5.65% (inactive).
`Cc1cccc(NC(=O)c2ccc(OCC(=O)NCc3ccccc3)cc2)c1C` was tested, and the inhibition was -5.25% (inactive).
With `CCCOC1CCCN(C(=O)c2cc(COc3cncc(Cl)c3)on2)C1` (configuration not stated) the inhibition was 1.32% (inactive).
`CC1(C(=O)NCc2cccc3ccccc23)CCN1Cc1ccc(-c2ccccc2)o1` (configuration not stated) was tested, and the inhibition was 40.4% (active).
In the case of `O=C(Nc1nonc1-c1ccc(Cl)cc1)c1ccco1`, the inhibition is reported as -2.13% (inactive).
In the case of `CC(=O)N(c1ccc2oc(=O)sc2c1)S(=O)(=O)c1ccc(C)cc1`, the inhibition is reported as 36.7% (active).
For `COC(=O)[C@@H]1CCCN1C(=O)c1cc(COc2cccc3cccnc23)on1`, the inhibition was -0.57% (inactive).
In the case of `CN=C(c1ccccc1)c1c(C)cccc1C`, the inhibition is reported as 4.42% (inactive).
For `COc1ccc(-c2cc(C(F)(F)F)nc(S(C)(=O)=O)n2)cc1OC`, the inhibition was 26.6% (active).
`O=C(CCSc1ccccc1)NCCSc1ccccn1` was tested, and the inhibition was 4.14% (inactive).
`Cc1noc(C)c1NC(=O)Nc1ccc2c(c1)C(=O)N([C@H](C)CO)C[C@H](C)[C@@H](CN(C)S(=O)(=O)c1cn(C)cn1)O2` was tested, and the inhibition was 3.26% (inactive).
`Nc1ccc2nc3c(=O)[nH]c(=S)[nH]c3nc2c1` was tested, and the inhibition was 35% (active).
For `COc1ccc(CN2C(=O)C(CC(=O)NCCN3CCOCC3)CC(C(=O)N(C(C)C)C(C)C)=C2C)cc1` (configuration not stated), the inhibition was -11% (inactive).
For `CCCCCCCCCCCCCCCC(=O)OC/C=C(C)/C=C/C=C(C)/C=C/C1=C(C)CCCC1(C)C`, the inhibition was -4.62% (inactive).
`NC1=NC(=O)S/C1=C\c1ccc(O)cc1` was tested, and the inhibition was 7.71% (inactive).
With `COc1ccc(-n2cc(CN(C)Cc3n[nH]c(=O)[nH]3)c(-c3cccc(F)c3)n2)cc1` the inhibition was 7.9% (inactive).
With `CCCCCNC(=O)C1C(=O)Nc2ccccc2C(=O)N1C(C)(C)C` (configuration not stated) the inhibition was 4.37% (inactive).
`O=C(Nc1ccc(F)cc1)C(CCc1ccccc1)N1CCN(CC(=O)N2CCCC2)CC1` (configuration not stated) was tested, and the inhibition was -3.25% (inactive).
With `O=C(NNC(=O)c1ccc(Cl)cc1Cl)c1cccs1` the inhibition was 3.54% (inactive).
In the case of `COc1cc(OC)cc(C(=O)NNC(=O)CNC(=O)c2ccc(Br)o2)c1`, the inhibition is reported as 1.69% (inactive).
With `CN(CCO)S(=O)(=O)c1ccc2c(c1)C(=O)c1cc(S(=O)(=O)N(C)CCO)ccc1-2` the inhibition was -0.45% (inactive).
For `COc1ccc(C(CNC(=O)COc2ccc([N+](=O)[O-])cc2)N2CCCCC2)cc1` (configuration not stated), the inhibition was -7.05% (inactive).
In the case of `CN(C)C(=O)c1ccc(NC(=O)c2ccccc2-c2ccccc2)cc1`, the inhibition is reported as 2.67% (inactive).
In the case of `Cc1cc(C)nc(NC(=O)/C=C/c2ccc(Cl)cc2)n1`, the inhibition is reported as 0.69% (inactive).
With `Cc1ccc(NC(=O)Cn2sc3ccccc3c2=O)cc1` the inhibition was 71.6% (active).
With `COc1ccccc1C(=O)c1ccccc1C(=O)c1ccccc1` the inhibition was -6.91% (inactive).
In the case of `O=C(Cn1nc(CNc2ccc(Cl)cc2)[n+]2c1CCCCC2)c1ccc(Cl)cc1`, the inhibition is reported as 28.2% (active).
In the case of `CN1CCC[C@@H]1CCO[C@](C)(c1ccccc1)c1ccc(Cl)cc1`, the inhibition is reported as 24.5% (active).
For `CCC(C(=O)OCCN(CC)CC)c1ccccc1` (configuration not stated), the inhibition was 49.6% (active).
For `Cc1nc2sc(C(c3ccco3)N3CCC4(CC3)OCCO4)c(O)n2n1` (configuration not stated), the inhibition was 22.7% (active).
In the case of `O=C(Cn1ncc(N2CCCC2)c(Br)c1=O)c1ccc(Cl)cc1`, the inhibition is reported as 3.08% (inactive).
`COc1ccccc1-n1nnnc1S(=O)(=O)Cc1ccc(Cl)cc1` was tested, and the inhibition was 27.5% (active).
With `CC(=O)c1c(C)[nH]c(C(=O)COc2ccc3c(C)cc(=O)oc3c2)c1C` the inhibition was -4.41% (inactive).
For `COc1ccc2c(c1OC)C(=O)OC2Nc1nc(-c2ccccc2)cs1` (configuration not stated), the inhibition was 38.8% (active).
For `Cc1ccc2[nH]c(=O)c(CC=C(Cl)Cl)c(C)c2c1`, the inhibition was 1.26% (inactive).
With `N#Cc1ccccc1S(=O)(=O)N1CCN(C(=O)c2cc(-c3ccccc3)nn2-c2ccccc2)CC1` the inhibition was -8.95% (inactive).
For `Cc1ccnc(NC(=O)CCC(=O)N(CC(=O)NCCc2ccccc2)Cc2cccs2)c1`, the inhibition was 1.17% (inactive).
With `CN(C)C(=O)COC(=O)c1cccc(S(=O)(=O)N2CC3(C)CC2CC(C)(C)C3)c1` (configuration not stated) the inhibition was -4.49% (inactive).
For `CCOC(=O)Cc1csc(NC(=O)CSc2nnc(-c3cccnc3)n2Cc2ccco2)n1`, the inhibition was 5.88% (inactive).
In the case of `CCS(=O)(=O)Nc1ccc(C(=O)NCCSc2ccccc2)cc1`, the inhibition is reported as -5.43% (inactive).
With `C/C(=N/N1CCN(Cc2cccc3ccccc23)CC1)c1cccnc1` the inhibition was -14.4% (inactive).
With `COc1cc(SC)ccc1C(=O)Nc1nc(C)cs1` the inhibition was -0.45% (inactive).
With `COc1ccc(/C=C/C(=O)c2ccc(NS(=O)(=O)c3ccc(C)cc3)cc2)cc1O` the inhibition was 46% (active).
In the case of `CCc1nnc(NC(=O)c2ccco2)s1`, the inhibition is reported as 3.45% (inactive).
In the case of `COC(=O)[C@@]12C[C@@H](CC(=O)NCc3cccc(C(F)(F)F)c3)C(=O)N(Cc3ccco3)C1=CCC(C)(C)C2`, the inhibition is reported as -1.98% (inactive).
For `CCCn1c(SCC(=O)Nc2c(C)cccc2C)nnc1C(C)C`, the inhibition was 5.88% (inactive).
For `Cc1ccnc(SCCn2c(N(C)Cc3ccccc3)nc3c2c(=O)n(C)c(=O)n3C)n1`, the inhibition was -0.81% (inactive).
With `CC(=O)Oc1ccc(C)cc1N1C(=O)c2ccc(C(=O)O)cc2C1=O` the inhibition was 0.33% (inactive).
`O=C(Cn1cc(C(=O)C2CC2)c2ccccc21)Nc1ccccc1Cl` was tested, and the inhibition was -0.4% (inactive).
In the case of `CC1(C(=O)NS(=O)(=O)c2ccc(C#N)cc2)CCN1C(=O)c1ccc(C2CCCCC2)cc1` (configuration not stated), the inhibition is reported as -0.02% (inactive).
With `O=C(CSC1=NS(=O)(=O)c2cc(F)ccc2N1)Nc1ccccc1F` the inhibition was -1.35% (inactive).
For `Cn1c2ccccc2c(=O)c2c(=O)n(Cc3ccco3)c(COc3ccccc3)nc21`, the inhibition was 40.1% (active).
With `O=C1Cc2cc(S(=O)(=O)Nc3cccc(F)c3)ccc2N1` the inhibition was -4.67% (inactive).
`C/C(=N\NC(=O)c1ccc(C)cc1)C1C(=O)c2ccccc2C1=O` was tested, and the inhibition was 5.2% (inactive).
`COc1ccc(CCNC(=O)c2ccc(CS(=O)(=O)c3ccc(Br)cc3)o2)cc1OC` was tested, and the inhibition was 5.5% (inactive).
